What all share (settings): Compound concentration 20.0 uM, Protein concentration 2.0 uM, Result type QC Liability
In test [1] the target is Tyrosine-protein kinase ABL1 (Homo sapiens) (UniProt P00519).
Test [2] addresses Cyclin-dependent kinase 2 (Homo sapiens) (UniProt P24941).
Test [3] concerns the target Casein kinase I isoform delta (Homo sapiens) (UniProt P48730).
Test [4] concerns the target Glycogen synthase kinase-3 beta (Homo sapiens) (UniProt P49841).
Test [5] deals with Mitogen-activated protein kinase 1 (Homo sapiens) (UniProt P28482).
Test [6] deals with T1, Aurora kinase A (Homo sapiens) (UniProt O14965).
T1 sequence (whole entry): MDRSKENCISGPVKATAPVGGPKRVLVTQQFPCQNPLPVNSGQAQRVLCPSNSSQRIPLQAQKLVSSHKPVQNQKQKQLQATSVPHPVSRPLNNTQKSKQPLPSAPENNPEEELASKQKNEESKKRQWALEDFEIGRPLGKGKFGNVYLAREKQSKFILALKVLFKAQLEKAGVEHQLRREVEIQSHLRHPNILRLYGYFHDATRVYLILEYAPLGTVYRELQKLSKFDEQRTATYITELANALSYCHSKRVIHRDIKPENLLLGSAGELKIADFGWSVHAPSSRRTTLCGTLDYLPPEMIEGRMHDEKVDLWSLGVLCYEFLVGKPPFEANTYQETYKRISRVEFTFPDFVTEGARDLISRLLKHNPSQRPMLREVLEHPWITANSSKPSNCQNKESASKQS

Chain of Casein kinase I isoform delta (Homo sapiens) (P48730 whole entry, looked up, canonical isoform): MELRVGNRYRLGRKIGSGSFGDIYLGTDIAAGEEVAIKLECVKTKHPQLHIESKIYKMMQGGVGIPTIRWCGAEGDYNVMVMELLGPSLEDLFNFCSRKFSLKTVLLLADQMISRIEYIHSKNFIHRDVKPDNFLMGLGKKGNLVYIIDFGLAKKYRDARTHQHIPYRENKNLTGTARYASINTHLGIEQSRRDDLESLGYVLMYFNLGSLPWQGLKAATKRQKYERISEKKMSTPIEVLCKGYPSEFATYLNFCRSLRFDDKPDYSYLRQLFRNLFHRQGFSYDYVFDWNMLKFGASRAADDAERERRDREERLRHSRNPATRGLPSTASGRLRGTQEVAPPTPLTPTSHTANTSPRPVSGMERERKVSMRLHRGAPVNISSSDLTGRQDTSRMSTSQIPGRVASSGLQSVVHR
Chain of Mitogen-activated protein kinase 1 (Homo sapiens) (P28482 whole entry): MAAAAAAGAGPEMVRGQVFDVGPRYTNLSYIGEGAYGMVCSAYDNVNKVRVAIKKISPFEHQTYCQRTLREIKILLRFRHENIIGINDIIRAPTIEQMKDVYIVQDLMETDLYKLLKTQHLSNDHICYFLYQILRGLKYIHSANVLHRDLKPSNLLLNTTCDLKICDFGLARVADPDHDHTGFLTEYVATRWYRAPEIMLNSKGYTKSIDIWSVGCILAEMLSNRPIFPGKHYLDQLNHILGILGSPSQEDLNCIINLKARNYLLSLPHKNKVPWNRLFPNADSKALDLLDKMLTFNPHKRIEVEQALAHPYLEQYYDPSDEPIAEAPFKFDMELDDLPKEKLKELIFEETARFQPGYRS
Chain of Glycogen synthase kinase-3 beta (Homo sapiens) (P49841 whole entry, looked up): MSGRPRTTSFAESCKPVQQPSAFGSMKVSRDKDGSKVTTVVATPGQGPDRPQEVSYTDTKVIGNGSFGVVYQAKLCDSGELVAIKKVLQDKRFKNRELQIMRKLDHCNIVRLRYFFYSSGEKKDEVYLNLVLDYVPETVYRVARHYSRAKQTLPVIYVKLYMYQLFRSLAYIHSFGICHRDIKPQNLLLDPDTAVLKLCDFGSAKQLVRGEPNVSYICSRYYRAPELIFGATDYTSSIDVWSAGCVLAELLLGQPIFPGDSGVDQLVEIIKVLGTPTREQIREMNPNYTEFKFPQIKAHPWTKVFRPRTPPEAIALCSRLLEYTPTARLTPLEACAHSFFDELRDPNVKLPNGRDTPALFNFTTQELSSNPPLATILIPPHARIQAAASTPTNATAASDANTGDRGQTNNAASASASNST
Chain of Tyrosine-protein kinase ABL1 (Homo sapiens) (P00519 whole entry): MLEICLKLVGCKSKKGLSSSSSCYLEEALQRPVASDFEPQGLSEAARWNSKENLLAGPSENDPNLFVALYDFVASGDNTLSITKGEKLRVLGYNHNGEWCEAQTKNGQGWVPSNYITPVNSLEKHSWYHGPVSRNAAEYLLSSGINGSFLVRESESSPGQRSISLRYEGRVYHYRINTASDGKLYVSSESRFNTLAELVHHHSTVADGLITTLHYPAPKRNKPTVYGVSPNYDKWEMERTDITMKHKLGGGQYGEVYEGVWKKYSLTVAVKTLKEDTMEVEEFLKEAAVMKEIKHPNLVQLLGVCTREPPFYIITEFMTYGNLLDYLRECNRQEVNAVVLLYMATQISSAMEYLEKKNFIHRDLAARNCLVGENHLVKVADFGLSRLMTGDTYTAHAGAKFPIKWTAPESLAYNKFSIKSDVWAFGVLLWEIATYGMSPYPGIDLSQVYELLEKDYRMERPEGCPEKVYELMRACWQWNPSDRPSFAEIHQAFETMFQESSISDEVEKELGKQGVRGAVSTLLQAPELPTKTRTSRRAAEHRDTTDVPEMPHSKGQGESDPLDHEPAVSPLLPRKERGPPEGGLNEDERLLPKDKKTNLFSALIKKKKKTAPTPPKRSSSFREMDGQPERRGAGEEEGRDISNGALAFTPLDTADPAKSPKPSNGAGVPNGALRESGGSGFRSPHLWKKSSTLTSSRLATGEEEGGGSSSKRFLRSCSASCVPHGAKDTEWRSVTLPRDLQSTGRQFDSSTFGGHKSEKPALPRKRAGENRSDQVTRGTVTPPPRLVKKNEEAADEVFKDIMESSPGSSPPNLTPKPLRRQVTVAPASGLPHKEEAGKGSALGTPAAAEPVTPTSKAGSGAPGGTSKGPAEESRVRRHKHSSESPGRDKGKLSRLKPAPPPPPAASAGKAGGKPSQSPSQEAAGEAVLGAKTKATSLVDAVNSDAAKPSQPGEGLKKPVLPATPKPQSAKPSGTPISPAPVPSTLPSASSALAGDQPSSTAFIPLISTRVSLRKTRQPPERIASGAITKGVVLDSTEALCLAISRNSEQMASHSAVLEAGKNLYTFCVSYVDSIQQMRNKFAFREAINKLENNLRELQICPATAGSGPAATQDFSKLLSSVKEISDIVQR

Usually ΔTm stands for the shift of the melting midpoint relative to a reference. For the compound `CCCCNc1ncc2c(-c3ccc(CN4CCN(C)CC4)cc3)cn([C@H]3CC[C@H](O)CC3)c2n1`, the shift in melting temperature (ΔTm) in test [1] is 11.7 °C; in test [2], 5.95 °C; in test [3] it was 2.72 °C; in test [4], 4.8 °C; in test [5], 0.43 °C; in test [6], 13.5 °C.
Regarding `O=C(O)c1ccnc(N2CC(O)(c3ccc(OCc4c(-c5c(Cl)cccc5Cl)noc4C4CC4)cc3Cl)C2)c1`, the ΔTm was 0.22 °C in test [1]; -0.27 °C in test [2]; 0.41 °C in test [3]; -0.81 °C in test [4]; -0.58 °C in test [5]; -1.95 °C in test [6].
Consider `CC(C)S(=O)(=O)c1ccccc1Nc1nc(N[C@@H]2CCCN(CCCCCCCNC(=O)COc3cccc4c3C(=O)N(C3CCC(=O)N(C)C3=O)C4=O)C2)ncc1Cl` (some centres not stated), for which the ΔTm came out at 1.22 °C in test [1]; 1.08 °C in test [2]; 1.07 °C in test [3]; 8.52 °C in test [4]; 0.83 °C in test [5]; 7.69 °C in test [6].
For the compound `Cc1c(-c2c(F)cc(C(N)=O)c3[nH]c4c(c23)CC[C@H](C(C)(C)O)C4)cccc1-n1c(=O)c2cccc(F)c2n(C)c1=O`, the thermal shift (ΔTm) is 3.83 °C in test [1]; 0.48 °C in test [2]; 0.11 °C in test [3]; 0.79 °C in test [4]; -0.33 °C in test [5]; 10.9 °C in test [6].
On to `COc1c(OCCCN2CCOCC2)ccc2c1N=C(NC(=O)c1cnc(N)nc1)N1CCN=C21`, for which the shift in melting temperature (ΔTm) in test [1] was 0.09 °C; in test [2], 0.39 °C; in test [3], 0.2 °C; in test [4], -1.01 °C; in test [5] it was 0.14 °C; in test [6] it was -0.67 °C.
Take `Cc1cn(CCN2CCN(c3ccccc3-c3cc(C#N)cc(C(=O)NCCCN4CCCC4)c3)CC2)c2ccccc12`: the ΔTm is 0.13 °C in test [1]; 0.91 °C in test [2]; -2.16 °C in test [3]; -0.98 °C in test [4]; 0.52 °C in test [5]; -0.16 °C in test [6].
For `CCCc1c(OCCCOc2ccc(OCC(=O)O)cc2)ccc(C(C)=O)c1O`, the ΔTm in test [1] was 0.08 °C; in test [2], -0.16 °C; in test [3], 1.18 °C; in test [4], -0.07 °C; in test [5], -0.16 °C; in test [6] it was -1.56 °C.
On to `CCc1ccc(-c2ncn(CC3(F)CCN(C)CC3)c2-c2ccnc3[nH]ccc23)nc1`, for which the thermal shift (ΔTm) in test [1] was 0.05 °C; in test [2] it was 0.87 °C; in test [3] it was 0.57 °C; in test [4], -0.72 °C; in test [5], 0.39 °C; in test [6], -1.06 °C.
As for `Cc1ncsc1-c1ccc(CNC(=O)[C@@H]2C[C@@H](O)CN2C(=O)[C@@H](NC(=O)CCCCNC(=O)c2ccc(-c3ccc(N4CCN(C)CC4)c(NC(=O)c4c[nH]c(=O)cc4C(F)(F)F)c3)cc2)C(C)(C)C)cc1`, the shift in melting temperature (ΔTm) was -3.44 °C in test [1]; 1.06 °C in test [2]; 0.88 °C in test [3]; -0.58 °C in test [4]; -2.62 °C in test [5]; 0.62 °C in test [6].
Regarding `CCCN1C(=O)c2ccc(Cl)cc2Nc2ncccc21`, the ΔTm in test [1] came out at 0.81 °C; in test [2] it was 0.95 °C; in test [3], 0.61 °C; in test [4], 0.22 °C; in test [5], 0.22 °C; in test [6], 1.35 °C.
As for `N#C/C(=C\c1ccc(O)c(O)c1)C(=O)OCCc1cccs1`, the ΔTm in test [1] came out at 2.18 °C; in test [2] it was 1.1 °C; in test [3] it was 2.15 °C; in test [4] it was 0.01 °C; in test [5] it was 0.37 °C; in test [6] it was 4.16 °C.
As for `CCCCCCCN(CCc1ccc(SC(C)(C)C(=O)O)cc1)C(=O)Nc1ccc(F)cc1F`, the ΔTm in test [1] was 0.48 °C; in test [2], 0 °C; in test [3], 0.48 °C; in test [4] it was -1.12 °C; in test [5] it was -0.08 °C; in test [6], -1.93 °C.
`CCc1nc(-c2cccc(C)c2)c(-c2ccncc2)s1`: the ΔTm was 1.94 °C in test [1]; -0.27 °C in test [2]; 3.88 °C in test [3]; 3.39 °C in test [4]; 0.28 °C in test [5]; -0.09 °C in test [6].
In the case of `CC(=O)N1CCC(c2ccc(C(=O)NC3=NCCN3)cc2C(F)(F)F)CC1`, the ΔTm in test [1] was 0.33 °C; in test [2], 0.15 °C; in test [3], 0.3 °C; in test [4], -0.03 °C; in test [5], 0.1 °C; in test [6] it was -0.15 °C.
With `O=C(O)c1ccc(CN2C[C@@H]3C[C@H]2CN3Cc2ccc(Oc3ccc(-c4ncco4)cc3)cc2)cc1`, the ΔTm is 0.42 °C in test [1]; 0.83 °C in test [2]; 0.25 °C in test [3]; -0.14 °C in test [4]; 0.14 °C in test [5]; -0.18 °C in test [6].
Regarding `CC(C)c1nc2c(c3c1[C@H](c1ccc(C(F)(F)F)cc1)OC31CCOCC1)[C@H](O)CC(C)(C)C2`, the ΔTm was -0.1 °C in test [1]; -0.68 °C in test [2]; -0.53 °C in test [3]; -1.62 °C in test [4]; -0.14 °C in test [5]; -0.26 °C in test [6].
With `CC[C@H](NC(=O)[C@H](C)NC)C(=O)N1C[C@@H](O)C[C@H]1Cc1c(-c2[nH]c3cc(F)ccc3c2C[C@@H]2C[C@H](O)CN2C(=O)[C@H](CC)NC(=O)[C@H](C)NC)[nH]c2cc(F)ccc12`, the ΔTm was 0.09 °C in test [1]; 0.28 °C in test [2]; 1.26 °C in test [3]; -0.88 °C in test [4]; 0.38 °C in test [5]; -1.51 °C in test [6].

Source of the values: ChEMBL document CHEMBL5308504, “Tm Shift (DSF) assay results for EUbOPEN Chemogenomics Library” (2023).
